# Results filed as inconclusive are left out. Entries that show only a call come without a potency. A number with no mark means an inactive call. Calls of active or inactive are those of the source. The call rests on the fitted dose curve; in most records, active means well fitted curve in the direction sought with a large enough effect; inconclusive means small, poorly fitted or top-dose-only effect, or another doubt; inactive means no such curve, though single readings can be large; an effect the other way counts as inactive or inconclusive.
# Tests used:
# [1] = molecular target: Calcium and integrin-binding protein 1 (Homo sapiens) (UniProt Q99828); test: Primary qHTS for Identification of Calcium Integrin Binding Protein 1 (CIB1) Competitor (AID 1508620); details: CIB1-GST / FITC-alphaIIb peptide fluorescence polarization; series mostly up to 57.7 µM;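 further: GST tagged CIB1 binding a fluorescein labelled alphaIIb integrin peptide tracer; top concentration of the series differs between compounds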
# How it was run: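 Fluorescence polarization competition: CIB1-GST (1 uM final) preincubated with compound 15 min at room temperature, then FITC-labeled alphaIIb peptide (100 nM final) added for another 15 min. Polarization read at Ex 480/Em 540.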
# [2] = molecular target: Protein phosphatase 1D (Homo sapiens) (UniProt O15297); test: Rhodamine-PBP qHTS Assay for Modulators of WT P53-Induced Phosphatase 1 (WIP1) (AID 1347425); details: recombinant WIP1, Rhodamine-PBP phosphate fluorescence, real-time; series mostly up to 57.5 µM
# How it was run: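 The read-out is the change in Rhodamine-PBP fluorescence (f1 - f0, ex 525/em 598 nm) as Pi is released, read each minute for 11 min. Final reaction: 5 nM WIP1, 10 uM phosphopeptide VEPPL-pS-QETFS, 10 uM Rh-PBP, 50 mM Tris-HCl pH 7.5, 30 mM MgCl2. Compound was preincubated with enzyme for 1 hour at room temperature.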
# [3] = Primary qHTS for inhibitors of La Crosse Virus (LACV) - induced cell death in SH-SY5Y cells (AID 1508616); details: SH-SY5Y LACV cytopathicity rescue, ATP luminescence, 6 d; series mostly up to 4.29 µM;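 further: top concentration of the series differs between compounds; higher means more rescue of cells from virus-induced death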
# Excerpt: Assay Provider: Karin Peterson Ph.D.
# National Institute of Allergy and Infection Diseases, National Institute of Health
# La Crosse Virus (LACV) is a California serogroup mosquito-borne arbovirus, family Peribunyaviridae, which is an endemic pathogen in North America and can induce a rare, life-threatening neurological disease in children. LACV was first isolated in the early 1960s, from a summer "rural encephalitis" case in La Crosse, Wisconsin, USA. Since then, LACV encephalitis cases have been found in more than twenty states, with most cases in the Mississippi and Ohio River basins. The life cycle of LACV is maintained between the vector, the eastern tree-hole mosquito Aedes triseriatus, and vertebrate hosts including eastern gray squirrels (Sciurus carolinensis) and chipmunks (Tamiasstriatus grinseus). […] Most LACV infections in humans are asymptomatic or induce mild clinical symptoms of fever, headache, lethargy and vomiting. However, in some cases LACV can cause severe neuroinvasive disease, including encephalitis, meningitis, and meningoencephalitis, requiring hospitalization. To date, there is neither a licensed vaccine nor a Food and Drug Administration (FDA) approved antiviral therapy available to prevent or treat LACV encephalitis. The primary treatment for viral encephalitis is palliative care due to the lack of therapeutics. In the current study, we conducted a screen of 4,096 FDA approved and bioactive small molecules against LACV, by screening for rescue of LACV-induced cell death in SH-SY5Y cells.
# LACV-induced cytopathicity assay
# SEQUENCE No. (1,2, 3, etc.); […] (e.g., Cells, Incubation, Reagent, etc.); VALUE and DESCRIPTION.
# 1. Reagent; 2 uL; Cell solution.
# 3. Compounds; 23nL; Compound library
# 4. Reagent; 12 uL; LACV virus
# 6. Reagent; 24 uL; ATPLite (PerkinElmer)
# 7. Time; 5 min; Room temperature
# 8. Detection; Luminescence; View
# NOTES (numbers refer to sequence above)
# 1. Seed 6000 SH-SY5Y cells (ATCC CRL-2266) in 2 microL/well media (DMEM/F12 10% FBS, 1x L-Glutamine, 1x Pyruvate, 1x NEAA, 1x Pen/Strep) in 384-well assay plates (tissue culture treated, white, solid bottom).
# 2. Incubate at 37 degrees C with 5% CO2 for 24 hr.
# 3. Dispense 23 nL/well compounds in DMSO via pin transfer.
# 4. Dispense 12 microL/well of LACV (LACV/human/1978) in media at 0.01 MOI.
# 5. Incubate at for 6 days at 37C 5% CO2
# 6. Dispense 24 microL/well of ATPLite 1step Luminescence assay system (PerkinElmer).
# 7. Incubate for 5 min at room temperature.
# 8. Read luminescence signal (Viewlux plate reader, PerkinElmer). Data was normalized with DMSO control wells containing LACV as 0%, and DMSO control wells without virus as 100%.
# [4] = molecular target: Calcium and integrin-binding protein 1 (Homo sapiens) (UniProt Q99828); test: Confirmatory qHTS for Identification of Calcium Integrin Binding Protein 1 (CIB1) Competitor (AID 1508617); details: CIB1 binding competition assay, biochemical qHTS; series mostly up to 114 µM; further: nearly all actives have a fitted effect of over 65% in size
# Excerpt: Assay Provider: Ulhas P. Naik, PhD
# Sidney Kimmel Medical College
# Thomas Jefferson University, Philadelphia, PA
# Primary function of platelets is to maintain hemostasis. At the site of vascular injury, platelets adhere to adhesive proteins such as collagen and von Willebrand factor. Adherent platelets are activated and generate soluble platelet agonists such as thrombin, ADP and thromboxane A2. Following exposure of circulating platelets to these agonists, results in platelet shape change, granule secretion and activation of platelet integrin alphaIIb-beta3. Ligand binding to activated integrin alphaIIb-beta3 triggers outside-in signaling, leading to platelet aggregation, stabilization of platelet plug, and clot retraction. Upon atherosclerotic plaque rupture also causes platelet plug formation, which underlies a number of cardiovascular diseases such as myocardial infraction and stroke. A number of anti-platelet drugs such as aspirin, clopidogrel, prasugrel, vorapaxar, and eptifibatide are currently available to prevent the thrombotic complications. However, these anti-platelet agents have several limitations including inherent variability in individual responses, developing resistance, and serious bleeding side effects. For these reasons they are not suitable for long-term protection. Based on the experiences with current anti-platelet drugs, it appears that the most useful therapeutic approach is to intersect the secondary responses such as integrin outside-in signaling or recruitment of platelets by TxA2 and secreted ADP. Compounds, which can largely preserve the primary hemostatic function of platelets but inhibit secondary response will be most desired therapeutic agents for treatment of cardiovascular disease.
# CIB1 is a calcium integrin binding protein, which specifically interact with the alphaIIb subunit of integrin alphaIIb-beta3. Binding of CIB1 to alphaIIb regulates the outside-in signaling in platelets, which is needed for thrombus stabilization and thrombus growth. […] Therefore, we propose that discovery of a small molecule that can prevent the association of CIB1 and alphaIIb-beta3 will be a potential anti-platelet agent that can block the thrombus formation without undue effect on hemostasis.
# To develop fluorescence polarization (FP) assay using fluorescently labeled alphaIIb peptide and CIB1 protein. Using FP assay characterize the binding affinity, competitive inhibition, and acceptable Z factor (0.5 to1) in order to perform the HTS to identify small molecule compound that can prevent CIB1 binding to platelet integrin alphaIIb-beta3. Active compounds were re-acquired and validated using confirmatory and counterscreens.
# [1] […]
# 7; Detection; Ex 480/ Em 540; ViewLux Fluorescence Read […]
# Calcium and integrin-binding protein 1 (Homo sapiens), sequence (Q99828 whole entry, looked up): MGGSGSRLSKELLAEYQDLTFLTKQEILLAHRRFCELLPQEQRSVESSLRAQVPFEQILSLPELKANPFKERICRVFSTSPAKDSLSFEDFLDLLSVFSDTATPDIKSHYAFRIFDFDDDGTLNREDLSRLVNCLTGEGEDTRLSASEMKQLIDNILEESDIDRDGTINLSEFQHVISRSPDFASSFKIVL
# Protein phosphatase 1D (Homo sapiens), sequence (O15297 whole entry, looked up): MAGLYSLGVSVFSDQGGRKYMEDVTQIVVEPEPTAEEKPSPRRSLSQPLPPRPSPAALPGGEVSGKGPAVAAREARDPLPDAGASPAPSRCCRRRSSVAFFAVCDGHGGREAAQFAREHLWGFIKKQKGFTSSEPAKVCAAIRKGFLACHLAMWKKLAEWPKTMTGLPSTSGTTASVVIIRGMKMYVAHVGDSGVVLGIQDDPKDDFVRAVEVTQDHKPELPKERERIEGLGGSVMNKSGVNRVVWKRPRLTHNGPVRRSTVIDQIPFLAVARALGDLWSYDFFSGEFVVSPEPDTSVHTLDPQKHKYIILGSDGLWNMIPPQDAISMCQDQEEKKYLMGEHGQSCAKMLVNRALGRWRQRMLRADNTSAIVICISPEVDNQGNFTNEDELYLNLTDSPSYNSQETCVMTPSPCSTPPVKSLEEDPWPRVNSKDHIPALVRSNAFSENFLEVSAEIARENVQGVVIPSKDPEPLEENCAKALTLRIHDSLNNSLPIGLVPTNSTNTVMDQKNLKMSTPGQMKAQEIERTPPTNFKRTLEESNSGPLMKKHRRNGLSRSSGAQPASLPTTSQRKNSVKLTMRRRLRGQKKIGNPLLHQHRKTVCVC
structure (smiles),measurement,setting,value
CC1(C)CC(=O)c2c(C(F)(F)F)nn(-c3ccc(C(N)=O)c(NC4CCC(O)CC4)c3)c2C1 (stereo unspecified),Potency,[1],inactive
COc1cc2nccc(Oc3ccc(NC(=O)Nc4cc(C)on4)c(Cl)c3)c2cc1OC,Potency,[1],inactive
CCC[C@H](Nc1nc(-c2ccc(NC(=O)NCC)c(OC)c2)ncc1C)c1cccnc1,Potency,[1],inactive
CC1CCN(c2cc(N3CCN(C)CC3)ccc2NC(=O)c2cc(C#N)c[nH]2)CC1,Potency,[1],inactive
NC(=O)c1nnn(Cc2cc(Cl)c(C(=O)c3ccc(Cl)cc3)c(Cl)c2)c1N,Potency,[1],inactive
c1ccc(CNc2nc(N3CCOc4ccccc43)nc3c2CCCC3)cc1,Potency,[1],inactive
CN(C)CCN(Cc1ccc(Cl)cc1)c1ccccn1,outcome,[2],inactive
same,outcome,[3],inactive
same,Potency,[1],inactive
Cc1ccccc1C(C(=O)NC1CCCCC1)N(C(=O)CNc1ccc(C#N)cc1)c1cccc(F)c1 (stereo unspecified),Potency,[1],inactive
CN(C)c1ccc(-c2nc3ncc(Cl)c(N4CCN(CC(=O)Nc5nccs5)CC4)c3[nH]2)cc1,Potency,[1],inactive
N#Cc1c(N(CC(=O)O)CC(=O)O)sc(C(=O)O)c1CC(=O)O,Potency,[1],inactive
C[C@H]1COC2=C1C(=O)C(=O)c1c2ccc2c1CCCC2(C)C,Potency,[4],inactive
O=C(Nc1cccc2c(=O)cc(-c3nn[nH]n3)oc12)c1ccc(OCCCCc2ccccc2)cc1,outcome,[3],inactive
same,Potency,[1],inactive
CN(C)CCCNC(=O)c1ccc(-c2cc(O)c3ncccc3c2)cc1,Potency,[4],inactive
same,Potency,[1],inactive
O=C1CN2Cc3c(ccc(Cl)c3Cl)N=C2N1,Potency,[1],inactive
CC(C)N(CCCNC(=O)Nc1ccc(C(C)(C)C)cc1)C[C@H]1O[C@@H](n2cc(Br)c3c(N)ncnc32)[C@H](O)[C@H]1O,Potency,[1],inactive
CC1C(=O)OC2C(O)C34C5CC(C(C)(C)C)C36C(OC(=O)C6O)OC4(C(=O)O5)C12O (stereo unspecified),Potency,[1],inactive
CO[C@H]1/C=C\O[C@@]2(C)Oc3c(C)c(O)c4c(O)c(c5c(nc6cc(C)ccn65)c4c3C2=O)NC(=O)C(C)=CC=C[C@H](C)[C@H](O)[C@@H](C)[C@@H](O)[C@@H](C)[C@H](OC(C)=O)[C@H]1C,Potency,[1],inactive
O=c1[nH]c(=O)n([C@H]2C[C@@H](O)[C@@H](CO)O2)cc1C(F)(F)F,Potency,[1],inactive
O=c1cc(-c2ccc(O)c(O)c2)oc2cc(O)cc(O)c12,Potency,[1],inactive
CS(=O)(=O)c1ccc(C2=C(c3ccccc3)C(=O)OC2)cc1,Potency,[1],inactive
CC(C)C[C@@H](N)[C@H](O)C(=O)N[C@H](C(=O)N[C@H](C(=O)N[C@@H](CC(=O)O)C(=O)O)C(C)C)C(C)C,Potency,[1],inactive
FC(F)(F)c1ccc(C=Cc2nc(COc3ccc(CCCCn4ccnn4)cc3)co2)cc1,Potency,[1],inactive
CCCCC(F)(F)[C@@]1(O)CC[C@H]2[C@H](CC(=O)[C@@H]2CCCCCCC(=O)O)O1,Potency,[1],inactive
CC[C@H](C)C(=O)O[C@H]1C[C@H](O)C=C2C=C[C@H](C)[C@H](CC[C@@H](O)C[C@@H](O)CC(=O)O)[C@H]21,Potency,[1],inactive
CNC(=O)c1ccc2c(C(=Nc3cccc(CN(C)C)c3)c3ccccc3)c(O)[nH]c2c1,Potency,[1],inactive
CNC(=O)c1cc(COc2nnc(Nc3ccc(Cl)cc3)c3ccoc23)ccn1,Potency,[1],inactive
Cc1ccc(NC(=O)Nc2cc(C(F)(F)F)ccc2F)cc1Nc1ccc2c(c1)NC(=O)C2=Cc1ccc[nH]1,Potency,[1],inactive
CCCCCCCCCCCCCC(=O)N[C@H](CO)[C@H](O)c1ccc([N+](=O)[O-])cc1,Potency,[1],inactive
CNC(=O)c1cc(Oc2ccc(NC(=O)Nc3ccc(Cl)c(C(F)(F)F)c3)c(F)c2)ccn1,Potency,[1],inactive
OCCn1cc(-c2ccc3c(c2)CCC3=NO)c(-c2ccncc2)n1,Potency,[1],inactive
C[C@@H]1[C@H](C)CC[C@]2(C(=O)O)CC[C@]3(C)C(=CC[C@@H]4[C@@]5(C)CC[C@H](O)C(C)(C)[C@H]5CC[C@]43C)[C@@H]12,Potency,[1],inactive
O=C(O)C1=CO[C@@H](O[C@@H]2O[C@H](CO)[C@H](O)[C@H](O)[C@H]2O)[C@@H]2C(CO)=CC[C@H]12,Potency,[1],inactive
CO[C@H]1C=CO[C@@]2(C)Oc3c(C)c(O)c4c(O)c(c(C=NN5CCN(C)CC5)c(O)c4c3C2=O)NC(=O)C(C)=CC=C[C@H](C)[C@H](O)[C@@H](C)[C@@H](O)[C@@H](C)[C@H](OC(C)=O)[C@H]1C,"activity change, negative = inhibition",[1],-2.55% [at 12.4 µM]
CC(C)Oc1cc(Nc2nc(N[C@@H](C)c3ccc(F)cn3)ncc2Cl)[nH]n1,Potency,[1],inactive
COc1ccc2c(c1)CC[C@H]1[C@@H]2CC[C@]2(C)[C@@H](NCCCCCCN3C(=O)C=CC3=O)CC[C@H]12,Potency,[1],inactive
CN1CCC(COc2cnc(-c3cccc(Cn4nc(-c5cccc(C#N)c5)ccc4=O)c3)nc2)CC1,Potency,[1],inactive
O=C(CO)N1CCC(c2[nH]nc(-c3ccc(Cl)cc3)c2-c2ccncn2)CC1,Potency,[1],inactive
CCN1C[C@H](C)n2c(c(O)c3c(=O)n(Cc4ccc(F)c(Cl)c4)nc(C(=O)NC)c32)C1=O,Potency,[1],inactive
CC(C)CN(C[C@@H](O)[C@H](Cc1ccccc1)NC(=O)O[C@H]1CO[C@H]2OCC[C@H]21)S(=O)(=O)c1ccc(N)cc1,Potency,[1],inactive
O=C(O)Cc1cccc(OCCCN(Cc2cccc(C(F)(F)F)c2Cl)CC(c2ccccc2)c2ccccc2)c1,Potency,[1],inactive
O=C(Nc1cccc(Cl)c1)Nc1ncc(CCNc2ncnc3ccsc23)s1,Potency,[1],inactive
NC(=O)c1ncn([C@@H]2O[C@H](CO)[C@@H](O)[C@@H]2O)n1,Potency,[1],inactive
CCOC(=O)[C@@H](N)CCC(=O)N[C@@H](CSCc1ccccc1)C(=O)N[C@@H](C(=O)OCC)c1ccccc1,Potency,[1],inactive
CNC(=O)[C@H](CC1=CN=C2C=CCC=C12)NC(=O)[C@@H](CC(=O)NO)CC(C)C,Potency,[1],inactive
Cc1csc(-c2nnc(Nc3ccc(Oc4ncccc4-c4ccnc(N)n4)cc3)c3ccccc23)c1,Potency,[1],inactive
Oc1ccc(C=Cc2cc(O)cc(O)c2)cc1,Potency,[1],inactive
COc1cc([C@@H]2c3cc4c(cc3[C@@H](O[C@@H]3O[C@@H]5CO[C@@H](C)O[C@@H]5[C@H](O)[C@@H]3O)[C@H]3COC(=O)[C@H]23)OCO4)cc(OC)c1O,Potency,[1],inactive
